An excerpt weighted towards active compounds, which were near 5.3% of everything screened.
HP1b binding inh: HTS for Inhibitors of HP1-beta Chromodomain Interactions with Methylated Histone Tails; AlphaScreen HP1-beta / biotin-H3K9me3 peptide binding; hit rate 0.56% among 390,000; Chromobox protein homolog 1 (Homo sapiens), P83916; Potency, µM (highest dose often 114 µM), for inactives: at the highest dose activity change, negative = inhibition, hits mostly inhibitors; note: potency is the fitted concentration of half-maximal effect; nearly all actives have a fitted effect of over 70% in size
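Compound inhibition of the preformed complex between 50 nM HP1-beta and 50 nM biotinylated H3K9me3 peptide was read by AlphaScreen. Buffer was PBS pH 7.4 with 0.01% Tween-20. Incubations ran 30 min at room temperature, with 10 ug/mL donor/acceptor beads.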
TDP1 inh: qHTS Assay for Inhibitors of Tyrosyl-DNA Phosphodiesterase (TDP1) | Potency, µM (series often up to 130 µM), for the others: top-dose activity change, negative = inhibition, usual class: inhibitors | Tyrosyl-DNA phosphodiesterase 1 (Homo sapiens), Q9NUW8 | AID 485290, 2010 | hit rate 0.28% among 350,000 | recombinant TDP1, AlphaScreen DNA substrate cleavage; note: potency is the fitted concentration of half-maximal effect; % is set by controls: 0 for no effect and ±100 for the full control effect; nearly all actives have a fitted effect of over 40% in size
Target sequence (Q9NUW8 whole entry, looked up): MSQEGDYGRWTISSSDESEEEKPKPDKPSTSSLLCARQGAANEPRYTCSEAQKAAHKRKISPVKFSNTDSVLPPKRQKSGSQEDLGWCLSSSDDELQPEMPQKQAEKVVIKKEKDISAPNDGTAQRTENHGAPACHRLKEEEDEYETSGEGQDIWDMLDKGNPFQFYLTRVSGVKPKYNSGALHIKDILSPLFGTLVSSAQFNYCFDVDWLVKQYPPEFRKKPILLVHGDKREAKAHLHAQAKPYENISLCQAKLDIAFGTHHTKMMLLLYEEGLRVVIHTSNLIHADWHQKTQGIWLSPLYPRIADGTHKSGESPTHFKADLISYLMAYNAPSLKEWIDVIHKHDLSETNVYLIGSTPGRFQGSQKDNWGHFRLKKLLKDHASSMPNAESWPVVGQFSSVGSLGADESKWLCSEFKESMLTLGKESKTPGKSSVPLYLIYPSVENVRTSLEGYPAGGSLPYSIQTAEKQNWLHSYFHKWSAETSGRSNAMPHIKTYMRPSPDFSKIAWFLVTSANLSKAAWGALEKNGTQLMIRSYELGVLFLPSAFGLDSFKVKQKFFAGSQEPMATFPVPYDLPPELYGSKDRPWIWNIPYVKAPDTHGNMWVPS
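Signal: AlphaScreen proximity between streptavidin donor and anti-FITC acceptor beads on intact substrate. Reaction: Tdp1 1 nM, substrate 15 nM final, 5 min RT after 15 min compound preincubation.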
JMJD2A Tudor: qHTS Assay for Inhibitors of JMJD2A-Tudor Domain; AlphaScreen JMJD2A-Tudor / H3K4me3 peptide binding; Potency, µM (highest dose often 114 µM), inactives show at the top dose activity change, negative = inhibition, usual class: inhibitors; hit rate 4.4% among 390,000; AID 504339, 2011; note: potency is the fitted concentration of half-maximal effect; % is set by controls: 0 for no effect and ±100 for the full control effect; nearly all actives have a fitted effect of over 50% in size
Six1-Eya2 inh: qHTS Assay for Inhibitors of the Six1/Eya2 Interaction | AID 651725, 2012 | activity change, % (test concentration not listed) | AlphaScreen GST-Six1/His-Eya2 binding, biochemical; active compounds read low | hit rate 0.56% among 360,000 | Homeobox protein SIX1 (Homo sapiens) + Protein phosphatase EYA2 (Homo sapiens), …; in the data active = activity change below about -65%; inconclusive = mostly about -30% to -63%; note: % is set by controls: 0 for no effect and ±100 for the full control effect
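AlphaScreen with GST-Six1 and His-Eya2 (5X mix: 250 nM and 500 nM), glutathione donor and nickel acceptor beads; buffer 50 mM Tris pH 8.0, 300 mM NaCl, 1 mM TCEP; 1 h at 37 C in the dark.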
BAZ2B block: qHTS Assay for Inhibitors of BAZ2B; Bromodomain adjacent to zinc finger domain protein 2B (Homo sapiens), Q9UIF8; AlphaScreen BAZ2B-H3K14Ac peptide displacement; Potency, µM (series often up to 114 µM), for the others: top-dose activity change, negative = inhibition, usual class: inhibitors; hit rate 4.4% among 360,000; AID 504333, 2011; note: potency is the fitted concentration of half-maximal effect; % is set by controls: 0 for no effect and ±100 for the full control effect; nearly all actives have a fitted effect of over 60% in size
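AlphaScreen displacement: compounds (up to 110uM) incubated 30 min at room temperature with a preformed 50 nM BAZ2B/50 nM biotinylated H3K14Ac peptide complex in PBS pH 7.4 with Tween-20. Donor and acceptor beads at 10 ug/mL final added, 20 min light-protected before reading.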
CtBP-E1A blk: qHTS Assay for Inhibitors of the CtBP/E1A Interaction; AlphaScreen GST-E1A/His-CtBP binding, 1536-well; active compounds read low; hit rate 0.49% among 340,000; activity change, % (concentration not given with the values); in the data active = activity change below about -65%; inconclusive = mostly about -30% to -63%; note: % is set by controls: 0 for no effect and ±100 for the full control effect
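AlphaScreen with 125 nM GST-E1A and 125 nM His-CtBP (5X stocks) in Tris pH 8.0, 300 mM NaCl, BSA, Tween 20, TCEP. Compounds preincubated 2 h at 37 deg C, then glutathione donor/nickel acceptor beads added for 1 h at 37 deg C in dark.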
Numbers without * were called inactive; ? = inconclusive; . = no result given; ! = a repeat was not active; [ ] = remark or other dose. Unless noted, calls come from the whole dose curve; as a rule, active = well fitted inhibition curve with a large enough effect; inconclusive = small, poorly fitted or top-dose-only effect; inactive = no such curve, though single readings can be large or run the other way.

SMILES | HP1b binding inh | TDP1 inh | JMJD2A Tudor | Six1-Eya2 inh | BAZ2B block | CtBP-E1A blk
O=c1c(N2CCN(c3cccc(C(F)(F)F)c3)CC2)csc2ccccc12 | -11% | -1% | 45µM* | . | -20% | .
Cc1ccc2c(c1)c1c(n2CC(O)CN2CCC(C)CC2)CCCC1 (stereo unspecified) | -25%[57 µM] | -7% | 40µM* | ? | ? | .
O=S(=O)(c1ccc2c(c1)OCCO2)N1CCN(S(=O)(=O)c2ccc(F)cc2F)CC1 | . | -20% | -20% | . | . | .
CN(C)c1ccc(P(=O)(COc2ccc([N+](=O)[O-])cc2)c2ccc(N(C)C)cc2)cc1 | ? | 5% | 22µM* | -22 | 25µM* | -22
C=CCN1C=C2C(=O)C(C)(OC(=O)CCC(=O)OC)C(=O)C(Br)=C2C=C1c1ccc(OC)cc1 (stereo unspecified) | -11% | 1%[12.3 µM] | ? | -10 | ? | -2
CO[C@@H]1COC(=O)[C@@H](C)COC(=O)[C@@H](C)NC(=O)C/C=C\[C@@H]1C | . | 3%[21 µM] | . | . | . | .
O=C(O)c1cccc(NC(=S)N/N=C/c2ccccn2)c1 | 14% | 2% | 25µM* | -76* | 3.5µM* | .
CCCN(S(=O)(=O)c1ccccc1F)S(=O)(=O)c1ccccc1Br | 59% | 89µM* | 21% | 11 | 11% | 6
Oc1[nH]c2ccccc2c1N=Nc1ccc(F)cc1 | 14% | 7% | -2% | -13 | -1% | -7
CCOC(=O)c1cc(S(=O)(=O)N2CCN(c3ccc(C)cc3C)CC2)[nH]n1 | -2%[57 µM] | 4% | ? | . | 50µM* | .
COc1ccc2c(C)c(CC(=O)N3CCN(C(=O)C4COc5ccccc5O4)CC3)c(=O)oc2c1C (stereo unspecified) | -21% | 5% | 18µM* | -8 | -2% | 2
CCCC(=O)Nc1nc(-c2ccc(Cl)s2)cs1 | 44% | -1% | -9% | 5 | 2% | 8
Cn1c(=O)c2c(nc(SCC(=O)O)n2Cc2cc3c(cc2Cl)OCO3)n(C)c1=O | 58% | 8% | 45µM* | 4 | ? | -7
O=C(NCc1ccccc1)C(c1ccncc1)N(C(=O)c1ccccn1)c1ccccc1 (stereo unspecified) | 47% | 6% | 25µM* | -3 | 50µM* | -2
CCCCNC(=O)CCC(=O)NNc1nc2ccccc2c2nc(-c3ccccc3)nn12 | 27% | 12% | -12% | -10 | 89µM*! | -2
CC(c1ccccc1)n1c(-c2ccccc2F)n[nH]c1=S (stereo unspecified) | 20% | 4% | 22µM* | 0 | -2% | -5
CCCCCCCCc1nc(=S)[nH][nH]1 | ? | 8% | ? | -1 | 13% | 8
CC1CN(C(=O)/C=C/c2ccccc2[N+](=O)[O-])CC(C)O1 (stereo unspecified) | 23%[57 µM] | 4% | 10µM* | -6 | -14% | 1
COC(=O)N/N=C/c1cc(C)n(-c2ccc(Br)cc2)c1C | ? | 5% | -25% | -2 | 45µM* | -5
O=C(CSc1nc2ccccc2n1Cc1ccccc1)N1CCN(c2ccc(F)cc2)CC1 | 16% | -2% | -4% | . | -1% | .
COc1cccc(C(=O)NC2CC(=O)N(c3ccc4c(c3)OCCO4)C2)c1OC (stereo unspecified) | 18% | 0% | 1% | . | 2% | .
Cn1c(=O)cc(SCC(=O)Nc2cccc(C#N)c2)c2ccc(Cl)cc21 | 13% | 5% | -10% | . | . | .
COc1cc(C(=O)N2CCN(C(=O)c3cccc4ccccc34)CC2)cc(OC)c1OC | -4% | . | -18% | -2 | -12% | 7
O=C(NCC1COc2ccccc2O1)c1ccccc1 (stereo unspecified) | 47% | 6% | -3% | -2 | 8% | -6
O=C1NC(=Nc2ccccc2)/C(=C/c2ccco2)S1 | 22% | 6% | -29% | -7 | 50µM* | -3
COc1cccc2cc(-c3nc(-c4ccccc4F)no3)c(=O)oc12 | 52% | 3% | 1% | . | 7% | .
O=C(O)c1ccccc1[N+](=O)[O-] | . | 3% | . | . | . | .
O=c1c2ccccc2nc(-c2ccccc2)n1Cc1ccccc1 | 25% | -5% | 1% | 10 | -3% | -2

Bioassay records from PubChem.
